# According to PubChem BioAssay:
# Where “and” joins values, the source holds several entries; their conditions need not be identical. Identical values can stand only once. Calls of active or inactive are those of the source.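 How the source made its calls, unless noted: active means inhibition at or above 50% relative to wild type and mutant plate controls; inactive means inhibition below 50%.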
# What was measured:
# [1] = inhibitors of TNFa-induced NFkB p65 translocation, primary screen, imaging, HUVEC, MLSMR starter and 10KST1 sets (AID 438;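 active means inhibition above 20% together with a positive visual image hit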;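 further: compound added about 3h40 before a 20 min TNFalpha stimulation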;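 on inhibition: signal is the nuclear over cytoplasmic p65 intensity ratio per well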); conditions: HUVEC TNFa-induced p65 nuclear translocation; cell count: measured here: nuclei count (cytotoxicity indicator), at 2.08 µM; inhibition: at 2 µM, stronger effect = higher value, 0% TNFa-plus-vehicle, 100% no-TNFa wells
# [2] = inhibitors of mutant huntingtin aggregation, primary screen, imaging, exon1htt(103Q)mCFP cells, high-content imaging (AID 483;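 active means visual image review flags a hit and inhibition of aggregation exceeds 20%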;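 further: compound exposure lasted 3 days before fixation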;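 on nuclei count: percent of the per-plate median nuclei count of sample wells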); conditions: exon1htt(103Q)mCFP cell line, aggregate imaging, at 2 µM; inhibition of aggregation: stronger effect = higher value; nuclei count: measured here: cell count, toxicity
# [3] = inhibitors of E-selectin induction by TNFa, primary screen, imaging, HUVEC, immunofluorescence, MLSMR starter and 10KST1 sets (AID 487;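 active means visually confirmed hit in the image check and inhibition above 20%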;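 on inhibition: signal is fraction of cell area covered by stained E-selectin grains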;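 on nuclei count: 100% = median nuclei count of all wells on the same plate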); conditions: HUVEC TNFalpha-induced E-selectin immunofluorescence imaging, at 2 µM; inhibition: stronger effect = higher value; nuclei count: measured here: cell number, toxicity
# [4] = DUSP6 inhibitors restoring Erk phosphorylation by chemical complementation, primary imaging in DUSP6-transfected HeLa (AID 609;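 active means compounds giving at least 50% inhibition in the cell-based MKP-3 phosphatase rescue imaging test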;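 on inhibition: phospho-Erk level distribution per well compared with pooled transfected vehicle control wells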); conditions: HeLa MKP-3 transfected, phospho-Erk imaging KS statistic, at 10 µM, cells stimulated with TPA for 15 min
# [5] = target: Dual specificity protein phosphatase 6 (Homo sapiens) (UniProt Q16828); test: as above; conditions: HeLa MKP-3 transfected, phospho-Erk imaging KS statistic; at 10 µM; stronger effect = higher value; cells stimulated with TPA for 15 min
# Sequence of Dual specificity protein phosphatase 6 (Homo sapiens) (Q16828 whole entry, looked up): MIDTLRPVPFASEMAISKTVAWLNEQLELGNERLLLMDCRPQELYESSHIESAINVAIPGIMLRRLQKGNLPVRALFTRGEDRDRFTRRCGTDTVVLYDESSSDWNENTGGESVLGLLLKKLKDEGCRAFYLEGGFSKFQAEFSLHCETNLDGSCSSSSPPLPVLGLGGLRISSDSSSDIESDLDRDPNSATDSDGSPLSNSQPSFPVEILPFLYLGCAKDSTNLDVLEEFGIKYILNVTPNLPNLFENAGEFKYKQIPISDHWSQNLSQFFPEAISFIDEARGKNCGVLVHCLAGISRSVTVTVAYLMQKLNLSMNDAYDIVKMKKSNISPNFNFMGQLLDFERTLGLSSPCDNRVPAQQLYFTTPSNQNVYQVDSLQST
# [6] = target: Voltage-gated potassium channel subunit beta-2 (Rattus norvegicus) (UniProt P62483); test: KvBeta enzyme negative modulators, primary screen, biochemical, NADPH fluorescence (AID 622;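 active means fluorescence slope higher than the sample average by over 3 SD, cut at about -0.22 in these data, passing the limit was not always enough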;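 further: slope of raw intensity against log time taken from 70 to 1610 s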); conditions: recombinant KvBeta, 4-cyanobenzaldehyde reduction, at 10 µM, stronger effect = higher value
# Sequence of Voltage-gated potassium channel subunit beta-2 (Rattus norvegicus) (P62483 whole entry, looked up): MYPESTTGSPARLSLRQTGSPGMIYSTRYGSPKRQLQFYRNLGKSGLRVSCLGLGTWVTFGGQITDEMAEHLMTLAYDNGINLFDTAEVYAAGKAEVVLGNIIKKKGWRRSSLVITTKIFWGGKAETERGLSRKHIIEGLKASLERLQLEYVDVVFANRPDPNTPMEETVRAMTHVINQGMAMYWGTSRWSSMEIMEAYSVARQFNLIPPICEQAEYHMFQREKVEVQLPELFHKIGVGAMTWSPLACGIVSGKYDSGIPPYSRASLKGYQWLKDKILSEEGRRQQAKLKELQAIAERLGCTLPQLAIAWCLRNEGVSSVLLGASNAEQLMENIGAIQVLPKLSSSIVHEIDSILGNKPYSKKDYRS
# [7] = target: Voltage-gated potassium channel subunit beta-2 (Rattus norvegicus) (UniProt P62483); test: KvBeta positive modulators, primary screen, biochemical, NADPH fluorescence (AID 623;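 active means NADPH fluorescence slope more negative than the mean of all samples by about 3 SD, 99.7% confidence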;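 further: fluorescence intensity change per second fitted from 20 to 320 s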); conditions: Recombinant KvBeta, NADPH fluorescence decrease slope, 10 min; at 10 µM; stronger effect = lower value
# [8] = target: Alpha-2C adrenergic receptor (Homo sapiens) (UniProt P18825); test: modulators of alpha2C/GIRK thallium flux, primary screen, cell-based, HEK293 alpha2C/GIRK1/2 (AID 624;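 active means fluorescence slope after compound addition differing from the mean of all screened samples at 99.7% confidence, in either direction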;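 further: slope of fluorescence ratio to pre-addition baseline per second over 15 to 24 s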); conditions: thallium flux BTC fluorescence, at 10 µM, actives lie on both sides
# Sequence of Alpha-2C adrenergic receptor (Homo sapiens) (P18825 whole entry, looked up): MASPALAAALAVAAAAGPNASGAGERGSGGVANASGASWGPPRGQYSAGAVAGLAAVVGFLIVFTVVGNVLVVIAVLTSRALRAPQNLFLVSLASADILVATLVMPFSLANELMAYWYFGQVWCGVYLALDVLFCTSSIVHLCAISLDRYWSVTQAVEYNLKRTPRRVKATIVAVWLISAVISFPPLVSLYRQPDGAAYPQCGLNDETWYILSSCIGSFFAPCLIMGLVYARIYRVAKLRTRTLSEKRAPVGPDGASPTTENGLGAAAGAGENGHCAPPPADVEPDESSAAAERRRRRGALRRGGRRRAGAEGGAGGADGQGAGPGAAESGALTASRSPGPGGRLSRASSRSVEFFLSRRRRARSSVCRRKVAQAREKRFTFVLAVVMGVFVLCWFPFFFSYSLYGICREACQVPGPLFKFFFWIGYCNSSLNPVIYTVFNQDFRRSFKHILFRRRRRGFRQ
# [9] = inhibitors of larval lipid processing in zebrafish, primary screen, whole organism, PED6 fluorescence, gall bladder and intestine (AID 686;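 active means a full or partial loss of lipid-probe fluorescence in the fish gall bladder, intestine or both, judged by eye; inactive means no fluorescence loss, or compound toxic to the fish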;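 further: larvae 5 to 7 days old with five fish per well; signal comes from phospholipase A2 cleavage of quenched PED6 carried via bile; overnight exposure to compound and PED6 before scoring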); conditions: Zebrafish larvae PED6 lipid processing, fluorescence scoring; screened at 20 µM (by protocol)
# [10] = inhibitors of Chlamydomonas gravitaxis, primary screen, whole organism, Chlamydomonas reinhardtii, WT vs cilia-less mutant, absorbance, 96-well (AID 463189); conditions: OD600 absorbance, 2 days, at 10 µM, stronger effect = higher value;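 further: 0% = wild type cc124 cells in DMSO and 100% = ciliumless bld1 mutant cells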
# [11] = inhibitors of Sendai virus-induced IRF3 signaling, primary screen, TLR/RLR signaling modifier project, cell-based, Sendai virus stimulus, luciferase, 10K MLSCN set (AID 602276;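 active means inhibition at or above 50% at 10 µM; inactive means inhibition below 50%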;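 further: firefly luciferase from ISG56 promoter only with Renilla not read in this screen; 0% = Sendai virus plus DMSO and 100% = medium plus DMSO without virus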); conditions: HEK293 RL24 IRF3 luciferase reporter, at 10 µM, stronger effect = higher value
# [12] = inhibitors of poly I:C-induced TLR3 signaling, primary screen, cell-based, poly I:C stimulus, luciferase, 10K MLSCN set (AID 602277;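 active means inhibition of the reporter signal at or above 50%; inactive means inhibition below 50%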); conditions: HEK293-TLR3 RL24 IRF3 luciferase reporter, at 10 µM, stronger effect = higher value
# [13] = measured here: cell density z-score
# [14] = measured here: nuclear c-Myc green intensity z-score
# [15] = measured here: nuclear pErk red intensity z-score, stronger effect = higher value
SMILES,cell count [1],inhibition [1],inhibition of aggregation [2],nuclei count [2] [%],inhibition [3],nuclei count [3] [%],"z-score [4, 13]","z-score [4, 14]","z-score [4, 15]",inhibition [5],fluorescence slope [6],NADPH fluorescence slope [7],slope [8],outcome [9],inhibition [10],inhibition [11],inhibition [12]
CC(Cc1ccc(O)c(O)c1)C(C)Cc1ccc(O)c(O)c1 (stereo not given),641,12.1% (inactive),-17.2% (inactive),100,-62.1% (inactive),127,0.848,0.39,-0.226,16.8% (inactive),-0.504 (inactive),-8.3e-05 (inactive),0.00569 (inactive),inactive,-9.23% (inactive),3.4% (inactive),-2.88% (inactive)
O=C(O)CCN(CCC(=O)O)c1nnc(SCc2ccccc2)s1,428,4% (inactive),-9.5% (inactive),108,-187% (inactive),136,0.906,-0.398,-0.408,-3.98% (inactive),-0.393 (inactive),-6e-05 (inactive),0.0059 (inactive),inactive,-1.99% (inactive),18.7% (inactive),25.8% (inactive)
O=C(CSc1nnc(-c2ccco2)c(-c2ccco2)n1)Nc1ccccc1,582,-9.5% (inactive),-9.2% (inactive),100,-30.7% (inactive),123,0.318,-1.08,1.26,1.6e-07% (inactive),-0.358 (inactive),-1.6e-05 (inactive),0.00359 (inactive),inactive,17.3% (inactive),-13.8% (inactive),6.55% (inactive)
N#Cc1c(N)n(CCOC(=O)c2cccc(Br)c2)c2nc3ccccc3nc12,592,0.6% (inactive),-46.7% (inactive),75.5,-20.6% (inactive),108,1.33,-2.21,-0.755,-1.12% (inactive),-0.434 (inactive),-0.000171 (inactive),0.00581 (inactive),inactive,15.2% (inactive),16.3% (inactive),30.6% (inactive)
COc1cccc(Cn2c(OCC3CCCO3)nc3c2c(=O)n(C)c(=O)n3C)c1 (stereo not given),411,-13.3% (inactive),1.3% (inactive),104,-83.9% (inactive),153,-0.111,0.171,0.516,-7.28% (inactive),-0.377 (inactive),-2.5e-05 (inactive),0.00528 (inactive),inactive,0.777% (inactive),17.3% (inactive),17.8% (inactive)
CCN(CC)CCOC(=O)C(c1ccccc1)c1ccccc1,533,-8.8% (inactive),19.8% (inactive),104,-7.9% (inactive),122,-0.21,-0.778,-0.535,7.39% (inactive),-0.478 (inactive),-3.2e-05 (inactive),0.00418 (inactive),inactive,-5.27% (inactive),9.86% (inactive),40.1% (inactive)
Nc1ccc(S(=O)(=O)c2ccc(N)cc2)cc1,511,-1.5% (inactive),0.3% (inactive),103,-20.6% (inactive),106,-0.829,0.112,0.308,16.8% (inactive),-0.465 (inactive),3.3e-05 (inactive),0.00573 (inactive),inactive,8.87% (inactive),-3.01% (inactive),11.3% (inactive)
CNCCC=C1c2ccccc2CCc2ccccc21,525,0.8% (inactive),8% (inactive),77,-20.7% (inactive),117,-0.881,-0.123,2.59,-10.4% (inactive),-0.521 (inactive),-4.9e-05 (inactive),0.00426 (inactive),inactive,34% (inactive) and 30.7% (inactive),29.4% (inactive),43.5% (inactive)
CC(C)(Oc1ccc(CCNC(=O)c2ccc(Cl)cc2)cc1)C(=O)O,649,-3% (inactive),5.2% (inactive),107,-101% (inactive),135,-0.113,-1.08,-0.613,15.3% (inactive),-0.452 (inactive),-4.1e-05 (inactive),0.00448 (inactive),inactive,39.4% (inactive),9.06% (inactive),22.2% (inactive)
C[C@@H]1C[C@H]2[C@@H]3CCC4=CC(=O)C=C[C@]4(C)[C@@]3(F)[C@@H](O)C[C@]2(C)[C@@]1(O)C(=O)COP(=O)(O)O,525,-10.3% (inactive),-19.8% (inactive),49.4,-15.3% (inactive),98.8,0.835,0.378,-0.291,25.1% (inactive),-0.516 (inactive),-5.2e-05 (inactive),0.00437 (inactive),inactive,31.6% (inactive),-1.94% (inactive),31.9% (inactive)
